# Assay outcomes: PubChem, National Center for Advancing Translational Sciences (NCATS)
# Most compounds without a hit are left out; they make up all but 1.8% or so of the library.
# PTHR1 agonist = agonists of human PTHR1 parathyroid hormone receptor; HEK293 GP2 PTHR1 cells, GloSensor cAMP luminescence, 1 h; Potency, µM (series often up to 115 µM), most hits filed as activators; Q03431; 410,000 compounds, 0.075% hits; AID 743266; note: nearly all actives have a fitted effect of over 55% in size
#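 HEK-293-derived GP2 cells expressing PTHR1 and a GloSensor cAMP reporter, 3,000/well, plated overnight, given luciferin plus IBMX (each 0.5 mM as added) for 1 h at 37 °C, then compound for 1 h at 37 °C. Luminescence was read after 15 min at room temperature.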
# HEK293 tox = cytotoxicity counter-screen for GLP-1 receptor inverse agonists; HEK293 cAMP-luciferase reporter cells, luminescence, 24 h; AID 624418; 410,000 compounds, 0.13% hits; Potency, µM (doses to about 38.3 µM), most hits filed as inhibitors;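 note: loss of luciferase light is scored as toxicity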
#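 Seeding density was 200 cells/uL; after overnight-length (12 h) culture, 23 nL compounds went on for 24 h at 37 °C. Readout used a luciferase detection reagent, luminescence taken after 12 min at room temperature.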
# GLP-1R agonist = activates the human GLP-1 receptor; P43220; HEK293 GLP-1R CRE-luciferase, luminescence, 4-6 h; cells express a hypersensitive GLP-1R form; Potency, µM (doses to about 45.6 µM), usual class: activators; 380,000 compounds, 0.007% hits
# Target sequence (P43220 whole entry, looked up): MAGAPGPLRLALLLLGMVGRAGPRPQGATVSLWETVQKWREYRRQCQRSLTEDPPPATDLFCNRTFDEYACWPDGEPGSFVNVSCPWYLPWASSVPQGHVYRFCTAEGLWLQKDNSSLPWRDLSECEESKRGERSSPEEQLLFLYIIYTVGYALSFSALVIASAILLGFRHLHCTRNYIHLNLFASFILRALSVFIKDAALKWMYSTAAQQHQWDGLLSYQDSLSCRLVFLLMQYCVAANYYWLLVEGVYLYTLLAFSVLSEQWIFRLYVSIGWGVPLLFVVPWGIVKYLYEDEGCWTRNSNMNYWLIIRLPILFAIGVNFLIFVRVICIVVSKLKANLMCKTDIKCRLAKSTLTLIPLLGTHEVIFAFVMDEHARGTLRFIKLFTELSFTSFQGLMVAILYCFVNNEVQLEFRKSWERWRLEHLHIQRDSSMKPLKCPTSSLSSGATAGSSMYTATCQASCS
# GLP1R inv ag = acts as inverse agonist at human GLP-1 receptor; 410,000 compounds, 1.6% hits; HEK293 GLP-1R CRE-luciferase, luminescence, 24 h; GLP-1R form is constitutively active; AID 624417; Potency, µM (series often up to 38.3 µM), hits mostly inhibitors; note: nearly all actives have a fitted effect of over 55% in size
#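 Inverse agonists were sought by their lowering of basal cAMP reporter luciferase output in HEK293 cells stably carrying constitutively active human GLP-1R, after 24 h compound treatment.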
# TSHR antag = blocks TSH signaling through the human TSH receptor; P16473; TSHR-expressing cells, TSH-stimulated cAMP HTRF, 2 h; active compounds read low; activity change, negative = inhibition, % at 11.5 µM; 330,000 compounds, 0.2% hits; AID 504810;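 active = activity change below a set negative limit, meaning inhibition stronger than a set level, cut at about -70% in these data; inconclusive = activity change between two set negative limits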
#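 Read-out is FRET at 665 nm (cryptate excitation 337 nm) from a cryptate-tagged anti-cAMP antibody, competed by cell cAMP against cAMP-d2. Compounds are tested on freshly harvested TSHR cells challenged with 4nM TSH (EC80) for 2 hours at 37 deg C.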
# A number is an active result; n = inactive; u = inconclusive; x = no result shown. Unless noted, calls come from the whole dose curve; as a rule, active = well fitted curve in the direction sought with a large enough effect; inconclusive = small, poorly fitted or top-dose-only effect, or another doubt; inactive = no such curve, though single readings can be large; an effect the other way counts as inactive or inconclusive.
SMILES,PTHR1 agonist,HEK293 tox,GLP-1R agonist,GLP1R inv ag,TSHR antag
O=Cc1cn(CCC(=O)O)nc1-c1cccc(Br)c1,n,n,n,n,n
Cc1ccc(C)c(N2CCN(C(=O)Cn3cnc4sc(C)c(S(=O)(=O)N5CCN(c6ncccn6)CC5)c4c3=O)CC2)c1,n,n,n,n,x
Cc1ccc2[nH]c3c(c2c1)CCCC3NCCO (centres undefined),n,n,n,10µM,n
COCCCNc1ncnc2c1cnn2-c1ccc(F)cc1,n,n,x,u,x
CCc1nn2c(=O)cc(COC(=O)c3cccc(NC(=O)c4ccccc4C)c3)nc2s1,n,n,x,n,x
S=C(NCCN1CCOCC1)N/N=C/c1cccs1,n,n,n,3.16µM,n
CC(C)(C)NCC(=Cc1ccccc1)C(=O)c1ccccc1,n,5µM,n,u,x
CCOC(=O)c1cccc(NC(=O)c2cc(CN3CCOCC3)on2)c1,n,n,x,n,x
COc1ccc(C2=C(CN(C)C)C(c3ccccc3)c3ccccc3O2)cc1 (centres undefined),n,u,n,u,n
CCCCNC(=O)c1sc(=S)n2c1[nH]c(=O)c1ccc(C(=O)NCCc3ccc(OC)c(OC)c3)cc12,n,n,n,n,n
CNC(=S)N/N=C(\C)c1cccc(C(F)(F)F)c1,n,u,n,u,n
Cc1cccc(N2CCN(C(=O)c3ccc(NC(=O)c4nsc5ccccc45)cc3)CC2)c1C,n,n,x,n,x
COc1ccc(Cl)cc1NC(=O)CN(C)C(C)C(=O)NC(=O)NC1CCCCC1 (centres undefined),n,u,n,3.2µM,n
Cc1ccc(-c2nc(SCC(=O)Nc3cc(S(=O)(=O)N4CCCCC4)ccc3Cl)n[nH]2)cc1,n,u,n,10µM,n
CCOC(=O)C(CCCOc1ccc(C)cc1)C(=O)OCC,n,n,n,n,n
Cc1ccc(NC(=O)Cn2cnc3sc(C(=O)O)c(C)c3c2=O)cc1Cl,n,n,x,n,x
Cc1ccc(N(C)S(=O)(=O)c2cccc(C(=O)N(C)Cc3cnn(-c4ccccc4)c3)c2)cc1,n,n,n,u,n
Cc1[nH]c2ccc(C(=O)OC(C)C(=O)NCc3ccccc3)cc2c1C (centres undefined),n,u,n,u,n
COc1ccc(CNCCc2ccc(Cl)cc2)cc1OCc1ccccc1,n,u,n,u,n
COc1ccc(N2CCN(c3c4c(nc5nncn35)CCC4)CC2)cc1,n,n,x,u,x
COc1ccccc1-c1oc2ccccc2c1C#CC(C)(C)O,n,n,n,10µM,n
CCNC(=O)CON=C1c2ccccc2-c2ccccc21,n,n,u,u,n
Cc1ccc(S(=O)(=O)N2[C@@H](c3ccc(Br)cc3)C(C(=O)O)=CC[C@H]2c2ccc(Cl)cc2)cc1,n,n,n,11µM,n
Cc1cc(=O)[nH]c(SCC(=O)N2CCN(C(c3ccccc3)c3ccccc3)CC2)n1,n,n,n,5.62µM,n
CCN(Cc1ccc(C#CCCO)cc1)CC1CCCN(CCc2cccc(F)c2)C1 (centres undefined),n,n,n,10µM,n
SMILES,PTHR1 agonist,HEK293 tox,GLP-1R agonist,GLP1R inv ag,TSHR antag
CC(C)(C=O)Cc1cc(C(C)(C)C)c(O)c(C(C)(C)C)c1,n,n,n,11µM,n
Cc1ccc(-c2nnc(SCC(=O)NC(C)(C)C)nc2-c2ccc(C)cc2)cc1,n,n,x,11µM,x
Cc1ccccc1Oc1cc(-n2ncc(Cl)c(Cl)c2=O)ncn1,n,3.2µM,n,u,-90
COc1ccc(Cl)cc1NC(=O)CN(C)C(=O)c1sc2ccccc2c1Cl,n,n,n,5.6µM,n
CCC(C)(C)C1CCC2(CC1)NC(=O)N(CC(=O)N(C)Cc1ccc(OC(F)F)cc1)C2=O (centres undefined),n,n,n,1.41µM,n
CCc1nnc2c(Nc3cc(OC)c(Cl)cc3OC)nc3ccccc3n12,n,n,x,n,x
CC(=O)OCC(=O)Nc1ccc([N+](=O)[O-])cc1Cl,n,n,n,n,n
CC(Oc1ccc(-c2ccccc2)c(F)c1)c1ccn(S(=O)(=O)c2ccc(Br)cc2)n1 (centres undefined),n,n,n,7.1µM,n
COC(=O)C1CCCN1S(=O)(=O)c1ccc2ccccc2c1 (centres undefined),u,n,n,n,-78
CCC(CC)NC(=O)CON=C1c2ccccc2-c2ccccc21,n,n,n,8.91µM,n
Cc1cc(C)c(CN2CCN(C(=O)Cn3cnc4c(NCc5ccccc5)ncnc43)CC2)c(C)c1,n,n,n,8.9µM,n
CCOC(=O)c1[nH]c(C)c(CCC(=O)NCc2ccc(N(C)C)cc2)c1C,n,n,x,n,x
Cc1nn(-c2ccccc2)c2c1C(c1ccc(O)c(O)c1)N1C(=N2)C(Nc2ccccc2)=Nc2ccccc21 (centres undefined),n,n,n,n,n
CCCC(=O)Nc1nnc(CCc2ccccc2)s1,n,n,n,n,-88.9
CCCc1ccc(C(=O)NNc2cccc(C)c2)cc1,n,u,n,2.8µM,n
COC(=O)c1[nH]c2ccc(Br)cc2c1NC(=O)CN1CCCc2ccccc21,n,n,n,10µM,n
Cc1ccc(Cl)cc1-n1ncc2c(NCCc3ccccc3)ncnc21,n,n,x,u,x
COc1ccc2nc(SCC(O)c3cccc(Br)c3)[nH]c2c1 (centres undefined),n,n,x,n,x
CSC[C@H]1CN(CCc2ccccc2)C(=O)[C@@H]1CC(=O)Nc1ccc(Br)cc1,n,n,n,10µM,x
Cc1ccc([C@@H]2CC=C(C(=O)O)[C@H](c3ccc(Br)cc3)N2S(=O)(=O)c2ccccc2C)cc1,n,n,n,11µM,n
O=C(c1cccc(NS(=O)(=O)c2ccc(F)c(F)c2)c1)N1CCN(C(c2ccccc2)c2ccccc2)CC1,n,n,n,4µM,n
CCCNC(=O)C1(C)CCCN(Cc2cccc3ccccc23)C1 (centres undefined),n,n,n,10µM,x
Cc1cc(C)cc(C(=O)NCCCc2ccccc2)c1,n,n,n,11µM,n
Cc1ccc(Nc2sc(C(=O)c3ccccc3)c(N)c2S(=O)(=O)c2ccccc2)c(C)c1,n,n,x,n,x
COc1ccc(OC)c(S(=O)(=O)N2CCN(Cc3nc4ccc(C)cc4o3)CC2)c1,n,n,x,n,x
SMILES,PTHR1 agonist,HEK293 tox,GLP-1R agonist,GLP1R inv ag,TSHR antag
COCC(C)NC(=O)c1cnn2c(C(F)F)cc(-c3ccccc3)nc12 (centres undefined),n,n,n,n,x
CCCN(c1ccc(C(C)C)cc1)S(=O)(=O)c1ccc2c(c1)oc(=O)n2CC(=O)OCC,n,n,x,u,x
CCN(CC)C(=O)c1sc2c(c1C)c(=O)n(-c1ccc(C)c(C)c1)c(=O)n2Cc1cccc(Cl)c1,n,n,x,5µM,x
C[C@H]1NCc2cc(-c3ccc4c(=O)c(C(=O)O)cn(C5CC5)c4c3OC(F)F)ccc21,x,x,n,x,x
Cc1ccc(Cl)cc1-n1ncc2c(NCCC3=CCCCC3)ncnc21,n,n,x,8.9µM,x
CC1CCCC(C)N1C(=O)CSc1nnc(-c2c[nH]c3ccccc23)o1 (centres undefined),n,n,n,n,n
